{"source": "ChEMBL document CHEMBL3988442", "about": "“University of Dundee, Small-Polar-MMV Screening Library” (2021)", "note": "Screen size: about 48,000 compounds; about 13,000 (27%) showed an effect of 50% or more. This is one part of the list.", "data": [{"tested_on": "Wolbachia pipientis", "test": "Anti-Wolbachia Cell-Based Screen", "assay_type": "functional", "parameters": "scale not given: in the data most compounds retested in dose-response had high values", "conditions": "5 µM", "units": {"Percent Effect": "%"}, "values": [{"smiles": "CC(C)n1nc(CN(C)C)c2c1CN(CC1CC1)CC2.O=C(O)C(F)(F)F.O=C(O)C(F)(F)F", "Percent Effect": -1.133}, {"smiles": "O=C(NCC1CC[C@@]2(CNCCOC2)O1)c1cnccn1", "note": "(stereo partly drawn)", "Percent Effect": -4.727}, {"smiles": "CC(C)Oc1ccccc1NC(=O)N1CCC(n2cncn2)CC1", "Percent Effect": 90.39}, {"smiles": "CCN(C(c1cccnc1)c1ccc(F)cc1F)S(C)(=O)=O", "note": "(stereo not drawn)", "Percent Effect": -3.142}, {"smiles": "O=C(Nc1ccc(CC(=O)N2CCCC2)cc1)NC1CC1", "Percent Effect": 116.7}, {"smiles": "COCc1csc(NC(=O)NCc2ccsc2)n1", "Percent Effect": -7.736}, {"smiles": "CC(C)c1nc2n(n1)CC(NCC(=O)NCCC1=CCCCC1)CC2", "note": "(stereo not drawn)", "Percent Effect": -9.722}, {"smiles": "COc1cccc(C(=O)NS(=O)(=O)c2cccc(C#N)c2)c1OC", "Percent Effect": -1.089}, {"smiles": "CN(C)CCN(Cc1ccccc1)C(=O)CN1CCCNC1=O", "Percent Effect": -13.77}, {"smiles": "CCCC(=O)N1CCCN(C(=O)Nc2ccc(C)s2)CC1", "Percent Effect": 4.138}, {"smiles": "CCOCCCNCc1cc(O)c2cc(C)ccc2n1", "Percent Effect": -26.14}, {"smiles": "CCN(CC1CCOC1)C(=O)Nc1ccc(-n2cncn2)nc1", "note": "(stereo not drawn)", "Percent Effect": -5.162}, {"smiles": "COc1c(CNC2CCc3c(Cl)cccc32)c(C)nn1C.Cl", "note": "(stereo not drawn)", "Percent Effect": -6.251}, {"smiles": "CCCc1noc(CCC(=O)N2CCCC2c2noc(C3CC3)n2)n1", "note": "(stereo not drawn)", "Percent Effect": -5.991}, {"smiles": "Cl.Cl.c1cnc(NCc2cncc3c2CCN(Cc2ccoc2)C3)nc1", "Percent Effect": 0.8556}, {"smiles": "COc1ncccc1NC(=O)N1CCC(c2ccc(O)cc2)CC1", "Percent Effect": -2.726}, {"smiles": "O=C(c1cnccn1)N1CCC2(CCN(Cc3ccsc3)C2)CC1", "Percent Effect": 113.3}, {"smiles": "COc1cc2ccn(CCS(C)(=O)=O)c(=O)c2cc1F", "Percent Effect": 3.704}, {"smiles": "O=C1CCNc2ccccc2CN1Cc1ccco1", "Percent Effect": 99.7}, {"smiles": "Cc1nc(NC(=O)COCC(F)(F)F)ccc1Br", "Percent Effect": 2.547}, {"smiles": "COc1ccc2c(c1)OCC(Cc1ccnc(N)n1)C2", "note": "(stereo not drawn)", "Percent Effect": -14.38}, {"smiles": "CN1C(=O)[C@H](OC(N)=O)[C@@H](C(=O)Nc2ccccc2)C12CCNCC2", "Percent Effect": 104.3}, {"smiles": "NC(=O)CN1CCC(C(=O)NCCn2cc(Cl)cn2)CC1", "Percent Effect": 2.042}, {"smiles": "CC(NC(=O)NCCCn1ccnc1)c1ccc2c(c1)CCC(=O)N2", "note": "(stereo not drawn)", "Percent Effect": -10.33}, {"smiles": "CCOCCCNC(=O)C1(C)CCC(=O)N1Cc1ccccc1F", "note": "(stereo not drawn)", "Percent Effect": 119.7}, {"smiles": "CSCC(=O)N1CCCN(c2ccncc2C)CC1", "Percent Effect": -12.26}, {"smiles": "O=c1[nH]c(CN(Cc2ccco2)C2CCCC2)nc2ccccc12", "Percent Effect": 5.367}, {"smiles": "O=C(O)C(F)(F)F.O=C(c1ccncc1)N1CCC2(CCCN(c3ncc(F)cn3)C2)C1", "note": "(stereo not drawn)", "Percent Effect": 105.7}, {"smiles": "Cn1cc(CNC2CCc3c(ccc(=O)n3Cc3cccnc3)C2)cn1.O=C(O)C(F)(F)F.O=C(O)C(F)(F)F", "note": "(stereo not drawn)", "Percent Effect": 105.5}, {"smiles": "O=C1N(c2ccccc2)Cc2nc(=O)[nH]n21", "Percent Effect": 8.633}, {"smiles": "CC(=O)N1CCN(c2nc3c(cnn3C(C)(C)C)c(=O)[nH]2)CC1", "Percent Effect": -9.111}, {"smiles": "C[C@@H](O)CNc1c(NCc2ccco2)c(=O)c1=O", "Percent Effect": 100.7}, {"smiles": "Cc1ccc(CCNc2ncc(C)c(-c3ccnn3C)n2)s1", "Percent Effect": -9.646}]}]}
